# The whole screen tested about 360,000 compounds, of which about 25,000 (6.9%) were called active. Not shown: some 9% with an inconclusive outcome. Calls come from the whole dose curve; as a rule, active = well fitted inhibition curve with a large enough effect; inconclusive = small, poorly fitted or top-dose-only effect; inactive = flat fitted curve, though single readings scatter. The sample as a whole holds a higher share of actives than the screen did.
# Biological target: Luciferin 4-monooxygenase (Photinus pyralis) (UniProt P08659)
# Sequence (P08659 whole entry, looked up): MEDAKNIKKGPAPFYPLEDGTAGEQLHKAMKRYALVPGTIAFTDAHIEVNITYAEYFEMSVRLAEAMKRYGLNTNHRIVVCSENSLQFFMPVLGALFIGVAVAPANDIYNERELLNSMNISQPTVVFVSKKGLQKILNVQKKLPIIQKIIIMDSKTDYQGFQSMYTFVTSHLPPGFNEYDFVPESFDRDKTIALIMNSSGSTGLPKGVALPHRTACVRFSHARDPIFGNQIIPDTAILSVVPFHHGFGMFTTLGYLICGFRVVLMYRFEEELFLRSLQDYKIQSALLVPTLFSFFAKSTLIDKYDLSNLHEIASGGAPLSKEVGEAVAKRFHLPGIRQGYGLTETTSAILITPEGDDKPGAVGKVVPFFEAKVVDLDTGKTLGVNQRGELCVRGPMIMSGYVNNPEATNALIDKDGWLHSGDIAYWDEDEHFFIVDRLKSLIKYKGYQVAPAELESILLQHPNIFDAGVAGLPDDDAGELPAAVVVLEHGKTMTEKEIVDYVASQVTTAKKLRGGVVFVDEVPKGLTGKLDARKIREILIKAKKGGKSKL
# Test: qHTS profiling assay for firefly luciferase inhibitor/activator using purifed enzyme and Km concentrations of substrates (counterscreen for miR-21 project); note: nearly all actives have a fitted effect of over 55% in size;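 for activity change, negative = inhibition: plate controls were vehicle for no effect and reference inhibitor for full effect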
# Conditions: purified FLuc, luminescence inhibition; series mostly up to 57.5 µM; activity change, negative = inhibition: at the top concentration
# Summary of the method: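 Purified P. pyralis luciferase, 10 nM final, with Km-level 10 uM D-luciferin and 10 uM ATP in 50 mM Tris acetate pH 7.5, 10 mM Mg acetate, 0.01% Tween-20, 0.05% BSA; 6-point qHTS titration about 60 µM downward; luminescence read.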
# Potency is the fitted concentration of half-maximal effect.
Compound,"activity change, negative = inhibition",Potency
O=C(CSc1nc2ccccc2c(=O)n1-c1ccc(F)cc1)NC1CC1,0.482% (inactive),–
CCOC(=O)N1CCc2c(sc(NCc3cccc(F)c3)c2C(=O)Nc2ccccc2OCC)C1,-18.1% (inactive),–
CC(NS(=O)(=O)c1ccc(Cl)cc1)C(=O)Nc1ccc2c(c1)OCCO2 (centres undefined),0.952% (inactive),–
Cc1cc(C)nc(N/N=C/c2ccc([N+](=O)[O-])o2)n1,-13.7% (inactive),–
CC(C)(C)c1ccc(NC(=O)NCc2ccco2)cc1,–,23.9 µM (active)
Cc1ccc2[nH]c(=O)c(CC(=O)O)c(-c3ccccc3)c2c1,-8.3% (inactive),–
Nc1[nH][nH]c(=O)c1N=Nc1ccc2c(c1)OCO2,–,13.5 µM (active)
CCc1ccccc1NC(=O)CN(C)C(=O)c1cc(C2CC2)nn1-c1ccccc1,2.08% (inactive),–
COc1ccc(NC(=O)CCCc2nnc3n(CCC(C)C)c(=O)c4sccc4n23)c(OC)c1,1.17% (inactive),–
CCOc1ccc2nc(NC(=O)CSc3nc4c(c(=O)n(C)c(=O)n4C)n3CC)sc2c1,-20.8% (inactive),–
COc1cccc(C(=O)NCc2ccc3c(c2)CCN3C(=O)c2ccncc2)c1,1.74% (inactive),–
COc1ccc(NC(=O)N2CCCn3nc(C)cc32)cc1OC,-4.67% (inactive),–
CCOc1ccc(C(=O)NCC(=O)N2CCCCCCC2)cc1OCC,0.971% (inactive),–
CCCCn1c(=N)c(S(=O)(=O)c2ccccc2)cc2c(=O)n3cccc(C)c3nc21,2.9% (inactive),–
C/C(=C/c1ccccc1)C(=O)N1CCN(c2ccccc2)CC1,-12.4% (inactive),–
Cc1ccc(C(=O)Nc2ccc(OCc3cc(=O)n4c(C)csc4n3)cc2)cc1,-1.13% (inactive),–
CS(=O)(=O)C1=NN2C(=N)/C(=C\c3ccc(OCCOc4ccccc4)cc3)C(=O)N=C2S1,5.51% (inactive),–
CCc1cccc(C)c1NC(=O)COC(=O)CC1CCCC1,0.287% (inactive),–
O=C(c1ccc(Cl)s1)N(Cc1nnc(-c2ccccc2Cl)o1)C1CC1,–,19 µM (active)
COc1ccc2nc(Nc3nc(-c4cc5ccccc5oc4=O)cs3)sc2c1,–,0.849 µM (active)
Cc1ccc(Nc2ncnc3c2cnn3C)c(C)c1,-2.04% (inactive),–
Cc1ccc(Cl)cc1NC(=O)CCC(=O)N1CC(C)Sc2ccccc21 (centres undefined),-4.47% (inactive),–
O=C(NCc1ccccn1)c1cc2ccccc2oc1=O,–,13.5 µM (active)
CC1CCc2noc(NC(=O)c3ccc([N+](=O)[O-])cc3)c2C1 (centres undefined),-12% (inactive),–
CCNC(=O)Cn1nc(C)n2c(cc3c(OC)cccc32)c1=O,-2.16% (inactive),–
Cc1ccc2oc(=O)c3cnn(CC(=O)N4CCN(c5cccc(Cl)c5)CC4)c3c2c1,0.67% (inactive),–
COc1ccc(C(=O)N2CCC(c3nc4ccccc4o3)CC2)cc1,-7.24% (inactive),–
CCOc1ccccc1CNC(=O)Nc1cn(CC(C)C)c(=O)c2ccccc12,-8.92% (inactive),–
O=C(Nc1ccc(N2CCOCC2)c(Cl)c1)c1ccc(S(=O)(=O)N2CCOCC2)cc1,2.53% (inactive),–

# — PubChem BioAssay AID588342 (National Center for Advancing Translational Sciences (NCATS), 2011)
